Source: PubChem BioAssay
Redox H2O2 prof = compounds producing H2O2 with reducing agent – biochemical, NIH compound library profiling, artefact control for MLSCN library redox annotation, primary screen | DTT-dependent redox cycling H2O2, phenol red/HRP absorbance; 100% = 100 µM peroxide control, 0% = buffer | activation, % at 10 µM | 0.03% of 200,000 active;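 active = activation of at least 50% relative to the plate's high and low controls in the primary single-dose screen; inactive = activation below 50%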;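 also: compound incubated with DTT at 0.8 mM final as the reducing agent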
p97 ATPase inh = blocks human p97 ATPase activity; recombinant p97 ATPase, Kinase-Glo ATP luminescence, 3 h; 0.42% of 220,000 active; P55072; inhibition, % at 8 µM; AID 1481; in the data active = inhibition above about 15%;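 also: 0% = DMSO vehicle and 100% = wells lacking enzyme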
PERK inh = blocks human PERK kinase; Q9NZJ5; inhibition, % at 5.6 µM; CHO PERK-DD fusion, SEAP luminescence translation reporter; 0.17% of 220,000 active;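 active = inhibition above the mean inhibition of all tested compounds plus 3 SD, set separately per screening campaign, cut at about 2.9% in these data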;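 also: PERK kinase domain activated by AP20187 dimerizer at 100 nM; 0% = DMSO with dimerizer and 100% = rapamycin at 8.4 µM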
UBC9 SUMO inh = inhibitors of human SUMOylation (UBC9); P63279; HTRF SUMOylation assay, SAE1/SAE2 + UBC9, in vitro; inhibition, % at 35 µM; 0.36% of 290,000 active; AID 2006; in the data active = inhibition above about 50%, passing the limit was not always enough
Target sequence (P63279 whole entry, looked up): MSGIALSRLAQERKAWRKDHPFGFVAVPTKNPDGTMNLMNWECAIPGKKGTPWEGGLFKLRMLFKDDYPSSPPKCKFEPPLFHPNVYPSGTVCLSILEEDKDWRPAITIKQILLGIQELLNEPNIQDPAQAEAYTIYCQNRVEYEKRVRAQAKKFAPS
Numbers without * were called inactive; . = no result given. This is a sample that favours compounds with a hit; in the whole collection about 0.69% have one here.

SMILES	Redox H2O2 prof	p97 ATPase inh	PERK inh	UBC9 SUMO inh
C=CCc1cccc2cc(C(=O)O)c(=O)oc12	0	4	0	7
O=C(NCc1ccccc1Cl)C1CCN(S(=O)(=O)c2cccs2)CC1	.	.	.	-6
Cc1cnc(=O)[nH]c1SCc1ccc([N+](=O)[O-])cc1	.	.	.	18
CC1=NN(c2ccc(C)cc2)C(=O)/C1=C\c1ccc(Br)s1	-1	3	1	76*
CSC1=NCCN1C(=O)c1ccc(S(=O)(=O)N(C)C)cc1	-1	15*	2	13
CC(=O)Nc1c(Br)cc(N2C(=O)CCC2=O)cc1Br	-1	-1	3.1*	-11
Cc1ccc2c(c1)N(CCCC(=O)Nc1cccc(C(F)(F)F)c1)C(=O)CO2	.	.	.	-7
Cc1ccc(NC(=O)Cn2cccc2)cc1Cl	3	0	2.9*	-2
Cc1nn2cc(-c3ccccc3)nc2[nH]c1=O	-4	2	1	68*
Cc1ccc(S(N)(=O)=O)cc1NC(=O)C1CC2CCC1C2 (stereo not given)	-4	1	3.0*	-8
CN(C)c1ccc(/C=C2/C(=O)N(c3ccc([N+](=O)[O-])cc3)N=C2N2CCOCC2)cc1	-7	32*	1	87*
CSc1ccccc1OCc1cc(C(=O)N(C)Cc2cc(C)[nH]n2)no1	.	.	.	3
CCOC(=O)Cn1c2ccccc2c2nc3ccccc3nc21	0	1	0	94*
CCc1nnc(NC(=O)CSc2nnc(C(C)NC(=O)c3ccccc3F)n2C)s1 (stereo not given)	.	.	.	2
O=c1ccc(-c2ccccc2)n[nH]1	0	1	3.0*	11
N#Cc1c(N2CCCC2)nc(N)c2c(N)nc(N3CCCC3)cc12	-1	-5	0	100*
CC1=NN(c2ccc(C)c(C)c2)C(=O)C1C(c1cccc(O)c1)C1C(=O)N(c2ccc(C)c(C)c2)N=C1C (stereo not given)	2	35*	1	22
N#Cc1ccsc1NC(=O)c1ccc(Cl)c([N+](=O)[O-])c1	.	5	4.3*	2
O=C(NNC(=O)c1sc2ccccc2c1Cl)Nc1ccc(Cl)cc1	-6	-3	1	52*
Cc1ccc(NC(=O)CN2C(=O)S/C(=C\c3cccn3-c3cccc(C(=O)O)c3)C2=O)cc1C	-2	5	1	64*
O=C(COC(=O)/C=C/C(=O)N1CCN(c2ccccc2)CC1)NC(c1ccccc1)c1ccccc1	0	4	0	-15
O=C(N/N=C/c1ccc(-c2ccc(S(=O)(=O)Nc3ncccn3)cc2)o1)c1cc2ccccc2cc1O	0	15*	1	.
O=C(CCN1N=C(c2ccccc2)CCC1=O)NCCCN1CCOCC1	.	.	.	1
COC(=O)c1c(C)[nH]c(C(C)=O)c1C	2	4	3.0*	35
Cc1ccc2oc(-c3ccccc3C(=O)O)cc(=O)c2c1	-2	4	0	24
SMILES	Redox H2O2 prof	p97 ATPase inh	PERK inh	UBC9 SUMO inh
Cc1ccc(C)c(NC(=O)CSc2nc3nc(-c4cccs4)cc(C(F)(F)F)c3c(=O)[nH]2)c1	.	1	2	28
CCCNC(=O)c1ccc2c(=O)n(Cc3ccco3)c(=S)[nH]c2c1	0	6	1	64*
Cc1ccc2c(Cl)cc(Cl)c(OCC(=O)NCc3ccco3)c2n1	1	6	0	54*
Fc1c(F)c(F)c(/C=N/NC(=S)Nc2cccnc2)c(F)c1F	-1	4	1	21
CC1=Nc2cccc3cccc(c23)N1C	0	2	1	79*
COc1cc(/C=N/NS(=O)(=O)c2ccc(C)cc2)ccc1OCc1ccc(C(=O)O)cc1	-10	6	2.9*	14
Cc1onc(-c2c(Cl)cccc2Cl)c1C(=O)ONC(=O)c1cc(C(F)(F)F)cc(C(F)(F)F)c1	.	9	3.0*	-3
COC(=O)C(CCSC)NS(=O)(=O)c1ccc(Cl)cc1 (stereo not given)	0	4	0	5
Cc1ccccc1C(=O)c1cccn1CC(=O)NCc1ccccc1Cl	.	.	.	7
Cc1cccc(NC(=O)c2ccco2)c1C	.	.	.	-8
CCC(=O)Nc1c(S(=O)(=O)c2ccc(C)cc2)c2nc3ccccc3nc2n1C(C)c1ccccc1 (stereo not given)	0	-6	-1	-4
CC(C)(C)NC(=O)NCC1CCCC1NC(=O)NC(C)(C)C (stereo not given)	.	-1	1	1
Cn1c(C(=O)N2COCC2(C)C)cc2c(=O)n3ccccc3nc21	-4	-2	-1	53*
COc1ccc(NCC(=O)Nc2ccc(Br)cc2F)c(OC)c1	.	8	0	-4
